For assay [1], the target named is Cytochrome P450 2D6 (Homo sapiens) (UniProt P10635). Briefly: Cytochrome P450 family 2 subfamily D member 6 (CYP2D6) small molecule antagonists: luciferase biochemical (cell-free) qHTS assay (AID 1645840; active means well fitted curve in the direction sought with a large enough effect in the repeat runs; an effect the other way counts as inactive or inconclusive; further: nearly all actives have a fitted effect of over 55% in size; further: potency means the concentration at half of the fitted maximal effect). In outline: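 P450-Glo CYP2D6 system: proluciferin substrate converted by enzyme to luciferin, read by luminescence proportional to activity. Enzyme-substrate mix with compound 10 min at room temperature, then NADPH regeneration 1 h before detection reagent.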
In general terms: In qHTS, concentration-response curves come from the screen itself.

Assay [2] has as its target Cytochrome P450 2C9 (Homo sapiens) (UniProt P11712). Briefly: Cytochrome P450 family 2 subfamily C member 9 (CYP2C9) small molecule antagonists: luciferase biochemical (cell-free) qHTS assay (AID 1645842; active means well fitted curve in the direction sought with a large enough effect in the repeat runs; an effect the other way counts as inactive or inconclusive; further: nearly all actives have a fitted effect of over 55% in size; further: potency means the concentration at half of the fitted maximal effect). Put shortly:
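P450-Glo CYP2C9 system: proluciferin substrate with enzyme in mix containing 0.4% BSA, 10 min at room temperature, then NADPH regeneration solution added and incubated 1 h at 37C. Detection reagent stopped reaction; luminescence read after 20 min as RLU.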

A short description of assay [3]: Primary qHTS for inhibitors of nuclear receptor binding SET domain protein 2 (NSD2) in an isogenic RCH-ACV NSD2 p.E1099K mutant (9B) (AID 1645876). Further: nearly all actives have a fitted effect of over 70% in size. Further: potency means the concentration at half of the fitted maximal effect.
Assay [4] is described as follows: Primary qHTS for inhibitors of nuclear receptor binding SET domain protein 2 (NSD2) in an RCH-ACV wild type WT cells (2C) (AID 1645877). Further: nearly all actives have a fitted effect of over 70% in size. Further: potency means the concentration at half of the fitted maximal effect.
Assay [5] addresses Papain (Carica papaya) (UniProt P00784). Briefly: Primary qHTS assay for inhibitors of the protease papain (AID 1645873).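 Further: papain turnover of Z-FR-AMC read as the AMC fluorescence gain over 10 min; series mostly up to about 50 µM.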
Assay [6] has as its target N-terminal Xaa-Pro-Lys N-methyltransferase 1 (Homo sapiens) (UniProt Q9BV86). The assay is described as follows: Confirmatory qHTS for Inhibitors of N-terminal methyltransferase 1 (NTMT1): MTaseGlo Assay (AID 1645874). Further: nearly all actives have a fitted effect of over 65% in size. Further: potency means the concentration at half of the fitted maximal effect. Put shortly:
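Enzyme mix (125 nM NTMT1, 100 uM SAM) + compound, 15 min RT; + 1 uM SPKRIA, 30 min RT, dark; MTase-Glo reagent 30 min, detection solution 30 min; luminescence. % inhibition vs no-enzyme/DMSO controls, 4-parameter Hill fit.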

“And” between values parts separate entries of the source, which are not always exact repeats. Equal entries are not always repeated. Results filed as inconclusive are left out. The source made the active and inactive calls. Unless noted, the call rests on the fitted dose curve; in most records, active means well fitted curve in the direction sought with a large enough effect; inconclusive means small, poorly fitted or top-dose-only effect, or another doubt; inactive means no such curve, though single readings can be large; an effect the other way counts as inactive or inconclusive.

Chain of Cytochrome P450 2C9 (Homo sapiens) (P11712 whole entry, looked up): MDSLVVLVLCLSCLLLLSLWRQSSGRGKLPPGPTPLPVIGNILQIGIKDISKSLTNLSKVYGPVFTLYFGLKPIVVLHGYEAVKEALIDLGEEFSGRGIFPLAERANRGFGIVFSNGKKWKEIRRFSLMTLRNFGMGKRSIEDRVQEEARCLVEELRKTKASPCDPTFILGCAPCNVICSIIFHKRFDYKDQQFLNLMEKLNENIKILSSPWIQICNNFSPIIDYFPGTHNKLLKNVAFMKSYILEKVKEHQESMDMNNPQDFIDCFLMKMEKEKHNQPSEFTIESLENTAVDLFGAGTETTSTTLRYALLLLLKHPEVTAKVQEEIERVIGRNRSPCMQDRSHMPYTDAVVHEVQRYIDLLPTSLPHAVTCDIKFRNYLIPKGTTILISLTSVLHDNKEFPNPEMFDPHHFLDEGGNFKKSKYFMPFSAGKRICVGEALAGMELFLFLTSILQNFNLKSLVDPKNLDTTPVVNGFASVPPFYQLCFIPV
Chain of Papain (Carica papaya) (P00784 whole entry, looked up): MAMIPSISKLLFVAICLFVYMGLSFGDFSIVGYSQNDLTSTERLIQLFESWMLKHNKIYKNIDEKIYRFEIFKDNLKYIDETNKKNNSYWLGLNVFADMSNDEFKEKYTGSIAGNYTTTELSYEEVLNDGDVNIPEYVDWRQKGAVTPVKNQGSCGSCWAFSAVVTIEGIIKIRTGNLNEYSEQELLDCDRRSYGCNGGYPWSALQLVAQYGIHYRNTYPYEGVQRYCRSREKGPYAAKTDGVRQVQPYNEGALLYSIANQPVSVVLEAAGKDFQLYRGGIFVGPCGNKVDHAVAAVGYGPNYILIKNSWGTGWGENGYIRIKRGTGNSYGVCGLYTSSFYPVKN
Chain of N-terminal Xaa-Pro-Lys N-methyltransferase 1 (Homo sapiens) (Q9BV86 whole entry, looked up): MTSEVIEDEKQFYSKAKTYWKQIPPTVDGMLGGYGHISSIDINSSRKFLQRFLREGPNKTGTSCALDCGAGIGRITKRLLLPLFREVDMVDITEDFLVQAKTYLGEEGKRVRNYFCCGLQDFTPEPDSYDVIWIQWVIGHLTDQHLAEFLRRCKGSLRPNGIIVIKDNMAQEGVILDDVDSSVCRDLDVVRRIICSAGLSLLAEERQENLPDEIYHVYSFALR
Chain of Cytochrome P450 2D6 (Homo sapiens) (P10635 whole entry, looked up): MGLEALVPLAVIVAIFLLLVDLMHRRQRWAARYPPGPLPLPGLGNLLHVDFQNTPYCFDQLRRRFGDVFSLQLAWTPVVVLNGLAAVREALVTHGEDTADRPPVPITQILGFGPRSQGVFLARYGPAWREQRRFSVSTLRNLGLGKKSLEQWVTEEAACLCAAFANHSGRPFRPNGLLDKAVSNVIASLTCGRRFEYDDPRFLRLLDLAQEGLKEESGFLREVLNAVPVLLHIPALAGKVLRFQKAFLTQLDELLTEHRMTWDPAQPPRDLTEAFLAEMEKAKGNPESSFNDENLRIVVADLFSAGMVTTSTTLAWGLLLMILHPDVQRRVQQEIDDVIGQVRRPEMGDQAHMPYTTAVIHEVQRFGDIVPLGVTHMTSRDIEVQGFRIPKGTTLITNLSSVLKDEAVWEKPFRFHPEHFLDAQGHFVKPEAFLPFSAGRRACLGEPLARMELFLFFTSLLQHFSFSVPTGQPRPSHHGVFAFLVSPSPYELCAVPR

For the compound `CC(C)(C)CC(C)(C)c1ccc(O)c(Cc2ccc(Cl)cc2Cl)c1`, the Potency is 19.5 µM (active) in assay [1] and 3.09 µM (active) in assay [2]. Besides, the Potency result in assay [3] is “inactive”.

Consider `CN1[C@@H]2CC[C@H]1CC(OC(=O)c1c[nH]c3ccccc13)C2` (some centres not stated), for which the Potency in assay [1] is 12.3 µM (active). For the same compound, the Potency entry in assay [2], in assay [3] and in assay [4] was “inactive” throughout.

On to `CCN1CCN(c2cc3c(cc2F)c(=O)c(C(=O)O)cn3C2CC2)CC1`, for which the Potency result in assay [1], in assay [2], in assay [3] and in assay [4] was “inactive” in each case.

As for `Nc1ccc(C(=O)Nc2ccccc2N)cc1`, the Potency entry in assay [1] and in assay [2] was “inactive” each time. Besides, the Potency in assay [3] was 9.44 µM (active); in assay [4], 8.41 µM (active).

Turning to `CC(C)n1nc(-c2cc3cc(O)ccc3[nH]2)c2c(N)ncnc21`, the Potency in assay [1] is 13.5 µM (active); in assay [2] it was 1.95 µM (active) and 1.51 µM (active); in assay [3], 29.9 nM (active) and 3.32 µM (active); in assay [4], 47.3 nM (active) and 3.32 µM (active).

Turning to `NC[C@H]1O[C@H](O[C@H]2[C@H](O)[C@@H](O[C@H]3O[C@H](CO)[C@@H](O)[C@H](N)[C@H]3O)[C@H](N)C[C@@H]2N)[C@H](N)[C@@H](O)[C@@H]1O`, the Potency entry in assay [1], in assay [2], in assay [3] and in assay [4] was “inactive” throughout.

Consider `N[C@H](CO)C(=O)O`, for which the Potency entry in assay [1], in assay [2] and in assay [5] was “inactive” throughout.

For the compound `CCCCCCCCCCCCCCCCCC(=O)OCC(O)CO` (configuration not stated), the Potency entry in assay [1], in assay [2], in assay [3] and in assay [4] was “inactive” throughout.

With `Cc1cc(O)c(C(C)C)cc1Cl`, the figures for the Potency in assay [1] and in assay [2] were 12.3 µM (active) and 21.9 µM (active), respectively. Also, the Potency entry in assay [3] and in assay [4] was “inactive” throughout.

Consider `CC1(C)O[C@@H]2C[C@H]3[C@@H]4CCC5=CC(=O)CC[C@]5(C)[C@@]4(F)[C@@H](O)C[C@]3(C)[C@]2(C(=O)CCl)O1`, for which the Potency entry in assay [1], in assay [3] and in assay [4] was “inactive” in each case. Further, the Potency in assay [2] is 8.71 µM (active).

Consider `Cc1c(N(C)CS(=O)(=O)O)c(=O)n(-c2ccccc2)n1C`, for which the Potency result in assay [1], in assay [2], in assay [3] and in assay [4] was “inactive” throughout.

Take `COC(=O)C1=C(C)NC(C)=C(C(=O)O[C@@H]2CCCN(Cc3ccccc3)C2)[C@@H]1c1cccc([N+](=O)[O-])c1`: the Potency in assay [1] was 6.92 µM (active); in assay [2] it was 0.195 µM (active); in assay [3] it was 21.1 µM (active) and 25.8 µM (active); in assay [4], 20.5 µM (active). Moreover, the Potency entry in assay [6] was “inactive”.

`CCC(=O)c1c(O)cc(O)cc1O`: the Potency is 24.5 µM (active) in assay [1] and 15.5 µM (active) in assay [2]. Besides, the Potency entry in assay [3] and in assay [4] was “inactive” in each case.

Regarding `COc1cccc(OC)c1C(=O)N[C@@H]1C(=O)N2[C@@H]1SC(C)(C)[C@@H]2C(=O)O`, the Potency entry in assay [1], in assay [2], in assay [3] and in assay [4] was “inactive” in each case.

In the case of `CCCCC(CC)CN=C(N)NC(N)=NCCCCCCN=C(N)NC(N)=NCC(CC)CCCC` (configuration not stated), the Potency was 0.617 µM (active) in assay [1]; 12.3 µM (active) in assay [2]; 18.3 µM (active) in assay [6]; 0.75 µM (active) in assay [3]; 0.841 µM (active) in assay [4].

With `C=C(CC)C(=O)c1ccc(OCC(=O)O)c(Cl)c1Cl`, in assay [1], the Potency result is “inactive”. In addition, the Potency was 3.89 µM (active) in assay [2] and 21.1 µM (active) in assay [3].

`CC1(C)OC[C@@H](COC(=O)CCc2ccc(OC[C@@H](O)CNCCNC(=O)N3CCOCC3)cc2)O1`: the Potency entry in assay [1], in assay [2], in assay [3] and in assay [4] was “inactive” in each case.

For `CC(O)C(=O)O` (configuration not stated), the Potency in assay [1] is 12.3 µM (active). In addition, the Potency entry in assay [2], in assay [3] and in assay [4] was “inactive” throughout.

For the compound `C[C@]12CC[C@@H]3c4ccc(O)cc4CC[C@H]3[C@@H]1CC[C@@H]2O`, the Potency entry in assay [1], in assay [2] and in assay [5] was “inactive” throughout. The Potency was 16.6 µM (active) in assay [3] and 7.42 µM (active) in assay [4].

For the compound `C[C@]12CC[C@H]3[C@@H](CCC4=CC(=O)CC[C@@]43C)[C@@H]1CC[C@@H]2C(=O)CO`, the Potency entry in assay [1] and in assay [2] was “inactive” throughout.

Turning to `CN=C(NC#N)Nc1ccc(C2=NNC(=O)CC2C)cc1` (configuration not stated), the Potency entry in assay [1], in assay [2], in assay [3] and in assay [4] was “inactive” throughout.

In the case of `CCN(CC)C(=O)N1CCN(C)CC1`, the Potency entry in assay [1], in assay [2] and in assay [3] was “inactive” each time.

As for `CC(=O)N/N=C/c1ccc([N+](=O)[O-])o1`, the results for the Potency in assay [1], in assay [3] and in assay [4] were 15.5 µM (active), 9.44 µM (active) and 8.41 µM (active), respectively. In addition, the Potency result in assay [2] is “inactive”.

For the compound `Cc1c(C)n(Cc2ccccc2)c2ccc(C(=O)OCCN(C)C)cc12`, the Potency in assay [1] is 13.8 µM (active); in assay [2], 12.3 µM (active); in assay [6], 5.78 µM (active); in assay [3], 10.6 µM (active); in assay [4], 9.44 µM (active).

With `O=C1[C@H]2CCCC[C@H]2C(=O)N1CCCCN1CCN(c2nsc3ccccc23)CC1`, the figures for the Potency in assay [1], in assay [3] and in assay [4] were 12.3 µM (active), 21.1 µM (active) and 23.7 µM (active), respectively. For the same compound, in assay [2], the Potency entry is “inactive”.

As for `C[C@]12CC[C@@H]3c4ccc(O)cc4CC[C@H]3[C@@H]1C[C@@H](O)[C@@H]2O`, the Potency entry in assay [1], in assay [2], in assay [6] and in assay [3] was “inactive” in each case.

As for `CNCCC=C1c2ccccc2CCc2ccccc21`, the Potency was 4.77 µM (active) in assay [1], 23.1 µM (active) in assay [3] and 20.6 µM (active) in assay [4]. Moreover, the Potency result in assay [2] and in assay [5] was “inactive” each time.
